# Test results reported in PubChem BioAssay (NCATS).
# Records with an inconclusive call do not appear. A call without a number means that no potency is given here. Values without a mark were called inactive. Active and inactive are the calls of the source. Calls come from the whole dose curve; as a rule, active = well fitted curve in the direction sought with a large enough effect; inconclusive = small, poorly fitted or top-dose-only effect, or another doubt; inactive = no such curve, though single readings can be large; an effect the other way counts as inactive or inconclusive.
# Columns and labels:
# [1] = P-glycoprotein substrates identified in KB-3-1 adenocarcinoma cell line, qHTS therapeutic library screen (AID 1346986); note: nearly all actives have a fitted effect of over 60% in size
# Method in brief: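 Viability read by CellTiter-Glo after 72 h compound exposure in dose-response of KB-3-1 and KB-8-5-11 (P-gp-high) cells. Hits needed AC50 < 10 uM, >50% maximum response and curve class -1.1 to -2.4. Cherry-picks retested ± tariquidar, including pcDNA/MDR-19 HEK-293 pair.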
# [2] = P-glycoprotein substrates identified in KB-8-5-11 adenocarcinoma cell line, qHTS therapeutic library screen (AID 1346987); note: nearly all actives have a fitted effect of over 65% in size; for activity change, negative = cytotoxicity: series mostly up to about 44 µM
# Method in brief: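 Compounds are pinned in dose-response onto KB-8-5-11 cells (500 cells/well, colchicine-free medium) and left 72 h at 37 degree C. CellTiter-Glo luminescence then yields AC50 values.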
# Furin (Homo sapiens) = Furin (Homo sapiens) (UniProt P09958); assay: Furin counterscreen qHTS for Zika virus inhibitors (AID 1347149); note: nearly all actives have a fitted effect of over 70% in size; note: potency is the fitted concentration of half-maximal effect
# Furin (Homo sapiens), sequence (P09958 whole entry, looked up): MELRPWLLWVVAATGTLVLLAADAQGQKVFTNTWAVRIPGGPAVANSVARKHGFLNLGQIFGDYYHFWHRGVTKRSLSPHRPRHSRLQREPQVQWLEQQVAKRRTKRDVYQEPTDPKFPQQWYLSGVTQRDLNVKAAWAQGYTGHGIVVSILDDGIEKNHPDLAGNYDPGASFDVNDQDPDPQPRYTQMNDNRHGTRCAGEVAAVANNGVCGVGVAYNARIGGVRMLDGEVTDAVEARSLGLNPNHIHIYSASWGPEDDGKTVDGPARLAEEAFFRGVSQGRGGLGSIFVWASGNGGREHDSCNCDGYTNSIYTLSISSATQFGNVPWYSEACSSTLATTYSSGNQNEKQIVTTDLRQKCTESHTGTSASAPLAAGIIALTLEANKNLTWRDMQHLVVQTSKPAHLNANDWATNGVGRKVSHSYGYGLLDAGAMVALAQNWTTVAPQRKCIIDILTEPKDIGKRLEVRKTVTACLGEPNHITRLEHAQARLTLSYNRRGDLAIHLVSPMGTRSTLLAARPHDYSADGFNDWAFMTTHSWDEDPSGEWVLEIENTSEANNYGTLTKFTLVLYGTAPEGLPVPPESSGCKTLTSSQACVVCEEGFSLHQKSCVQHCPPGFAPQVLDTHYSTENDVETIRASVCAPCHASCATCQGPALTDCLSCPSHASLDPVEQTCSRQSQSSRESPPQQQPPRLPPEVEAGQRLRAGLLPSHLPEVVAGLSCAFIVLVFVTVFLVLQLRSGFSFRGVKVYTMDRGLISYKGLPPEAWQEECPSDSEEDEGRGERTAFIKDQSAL
# Method in brief: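 Counterscreen measures cleavage of 2 microM BOC-RVRR-AMC, below its ~15 microM Km, by 5 nM full-length human furin at pH 7.0 after a 15-min compound preincubation. Inhibition derives from the 15-min fluorescence increase at 37C.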
structure (smiles),measurement,setting,value
COCCN1CCC(C(=O)NO)(S(=O)(=O)c2ccc(Oc3ccc(OC(F)(F)F)cc3)cc2)CC1,Potency,[1],inactive
same,Potency,[2],inactive
CC(=O)OC/C(=C/C(=O)O)CC[C@@H]1C(CO)=CC[C@@H]2C(C)(C)CCC[C@@]12C,Potency,[1],inactive
same,Potency,[2],inactive
C[C@@H]1CC2OC(=O)C3=C2C(CCC3O)[C@@]12C[C@@H](c1ccoc1)OC2=O (some centres undefined),Potency,[1],inactive
same,Potency,[2],inactive
O=C(O[C@@H]1O[C@H](CO)[C@@H](O)[C@H](O)[C@H]1O)c1ccccc1,Potency,[1],inactive
same,Potency,[2],inactive
COCc1c(O)c(C(=O)O)c(C)c2c1OC(=O)c1c(C)cc(O)c(CO)c1O2,Potency,[1],inactive
same,Potency,[2],inactive
C/C=C/C=C/[C@@H]1O[C@](O)([C@H](CC)C(=O)NC/C=C/C=C(\C)[C@@H](OC)[C@@H](C)[C@@H]2O[C@H](/C=C/C=C/C=C(\C)C(=O)c3c(O)ccn(C)c3=O)[C@H](O)[C@@H]2O)[C@H](O)[C@H](O)C1(C)C,outcome,[1],inactive [at 9.29 µM]
same,outcome,[2],inactive [at 9.29 µM]
COc1cc(/C=C/CO[C@@H]2O[C@H](CO)[C@@H](O)[C@H](O)[C@H]2O)cc(OC)c1O[C@@H]1O[C@H](CO)[C@@H](O)[C@H](O)[C@H]1O,Potency,[1],inactive
same,Potency,[2],inactive
CC/C=C/C=C/C1(C)OC(CC(CO)OC)=CC1=O (centres undefined),Potency,[1],inactive
same,Potency,[2],inactive
CCc1cccc2c3c([nH]c12)[C@@](CC)(CC(=O)O)OCC3,Potency,[1],inactive
same,Potency,[2],inactive
CC(=O)OC1CC2C(C)(C)C(=O)C=CC2(C)C2CC(=O)C3=C(CCC3C3=CC(O)OC3=O)C12C (centres undefined),Potency,[1],inactive
same,Potency,[2],inactive
CC1=CC(=O)CC(C)(C)[C@@]1(O)/C=C/C(C)O[C@@H]1O[C@H](CO)[C@@H](O)[C@H](O)[C@H]1O (some centres undefined),Potency,[1],inactive
same,Potency,[2],inactive
CC(C)CC(=O)NCCn1cc(C(=O)O)c(=O)cc1C(O)c1ccccc1 (centres undefined),Potency,[1],inactive
same,Potency,[2],inactive
O=C(C[C@@H]1C(C(=O)O)=CO[C@@H](O[C@@H]2O[C@H](CO)[C@@H](O)[C@H](O)[C@H]2O)/C1=C\CO)OCCc1ccc(O)cc1,Potency,[1],inactive
same,Potency,[2],inactive
CC(C/C=C/C(C)(C)O)C1CCC(C)(O)C(O)C1 (centres undefined),Potency,[1],inactive
same,Potency,[2],inactive
C/C=C1/[C@H](O[C@@H]2O[C@H](CO)[C@@H](O)[C@H](O)[C@H]2O)OC=C(C(=O)OC)[C@H]1CC(=O)OCCc1ccc(OC(=O)C[C@@H]2C(C(=O)OC)=CO[C@@H](O[C@@H]3O[C@H](CO)[C@@H](O)[C@H](O)[C@H]3O)/C2=C/C)cc1,outcome,[1],inactive [at 9.29 µM]
same,"activity change, negative = cytotoxicity",[2],6.56% [at 9.29 µM]
COc1cc(/C=C/C(=O)OCC2OC(OC3(CO)OC(CO)C(O)C3O)C(O)C(O)C2O)ccc1O (centres undefined),Potency,[1],inactive
same,Potency,[2],inactive
C/C=C(\C)C(=O)OC[C@H]1O[C@H](O[C@H]2O[C@H](CO)[C@@H](O)[C@H](O)[C@H]2O[C@@H]2O[C@H](CO)[C@@H](O)[C@H](O)[C@H]2O)[C@H](O[C@@H]2O[C@H](CO)[C@@H](O)[C@H](O)[C@H]2O)[C@@H](O)[C@@H]1O,Potency,[1],inactive
same,Potency,[2],inactive
C[C@H]1CC(=O)C2=C(C1)C(O)C(O)[C@@]1(O)[C@H]2C(=O)c2cccc(O)c2[C@@H]1O (some centres undefined),Potency,[1],inactive
same,Potency,[2],inactive
C=C[C@@]1(C)CCC2=C([C@H]1OC(C)=O)[C@H](OC(C)=O)CC1[C@](C)(C(=O)OC)CC[C@H](OC(C)=O)[C@]21C (some centres undefined),Potency,[1],inactive
same,Potency,[2],inactive
CC1(C)C2CCC1(C)C(OC(=O)C(O)(CC(=O)O)CC(=O)O)C2 (centres undefined),Potency,[1],inactive
same,Potency,[2],inactive
COC(=O)C1(C)CCCC2(C)c3ccc(C(C)C)cc3C(O)C(O)C12 (centres undefined),Potency,[1],inactive
same,Potency,[2],inactive
CC(=O)O[C@H]1C[C@@H](O)C(C)(C)C2C[C@@H](OC(C)=O)[C@]3(C)C(CC[C@@]4(C)[C@H](c5ccoc5)OC(=O)[C@H]5O[C@]543)[C@]21C (some centres undefined),Potency,[1],inactive
same,Potency,[2],inactive
CC(=O)OCC1=C[C@@H]2OC(=O)C3=CO[C@@H](O[C@@H]4O[C@H](CO)[C@@H](O)[C@H](O)[C@H]4O)[C@H]1[C@@H]32,Potency,[1],inactive
same,Potency,[2],inactive
C[C@@H]1O[C@@H](O[C@H]2[C@H](O[C@H]3[C@H](O[C@H]4CC[C@@]5(C)C(CC[C@]6(C)C5CC=C5[C@@H]7CC(C)(C)C[C@@H](O)[C@]7(C)CC[C@]56C)C4(C)C)O[C@H](C(=O)O)[C@@H](O)[C@@H]3O)O[C@H](C(=O)O)[C@H](O)[C@@H]2O)[C@H](O)[C@H](O)[C@H]1O (some centres undefined),outcome,[1],inactive [at 9.29 µM]
same,outcome,[2],inactive [at 9.29 µM]
CN1CCN(C2=Nc3ccccc3Nc3ccc(O)cc32)CC1,Potency,[1],inactive
same,Potency,[2],inactive
COC(=O)C1=COC(O[C@@H]2O[C@H](CO)[C@@H](O)[C@H](O)[C@H]2O)[C@@H]2[C@@](C)(O)[C@@H](OC(=O)/C=C/c3ccccc3)C[C@]12O (some centres undefined),Potency,[1],inactive
same,Potency,[2],inactive
Cc1cc(CO)c(O)c(C(=O)CC2CC(=O)NC(=O)C2)c1,Potency,[1],inactive
same,Potency,[2],inactive
CC1=C2CC(C)(C)CC2C(O)C2=C(C1)C(=O)OC2O (centres undefined),Potency,[1],inactive
same,Potency,[2],inactive
CC(=O)/C=C/C1(O)C(C)(C)CC(O)CC1(C)O (centres undefined),Potency,[1],inactive
same,Potency,[2],inactive
COc1cc(/C=C/C(=O)OC[C@H]2O[C@@H](OC3CC(C)=C(C(=O)O)C(C)(C)C3)[C@H](O)[C@@H](O)[C@@H]2O)cc(OC)c1O (some centres undefined),Potency,[1],inactive
same,Potency,[2],inactive
COc1ccc(/C=C/C(N)=O)cc1OC,Potency,[1],inactive
same,Potency,[2],inactive
COc1cncc(C#Cc2ccccn2)c1,Potency,[2],inactive
CC(C)CC(c1c(O)c(C=O)c(O)c(C=O)c1O)C1CCC(C)(O)C2CC(C(C)(C)O)CCC12C (centres undefined),Potency,[1],inactive
same,Potency,[2],inactive
same,Potency,Furin (Homo sapiens),inactive
COC(=O)C1=COC(OC2OC(CO)C(O)C(O)C2O)C2C(COC(=O)/C=C/c3ccc(O)c(O)c3)C(O)C(O)C12 (centres undefined),Potency,[1],inactive
same,Potency,[2],inactive
CC1=COC(OC2OC(CO)C(O)C(O)C2O)C2C(CO)CC(OC(=O)/C=C/c3ccc(O)cc3)C12 (centres undefined),Potency,[1],inactive
same,Potency,[2],inactive
CCNC(=O)C1CC(F)(c2ccc(CN3CCCC3)c(F)c2)C1 (centres undefined),Potency,[2],inactive
Cc1cn2cc(CC(=O)N3CCC4(CC3)CN(Cc3ccc(-n5nccn5)cc3Cl)C4)nc2s1,Potency,[2],inactive
Cc1ccc(-n2nc(C(C)(C)C)cc2NC(=O)Nc2cc(COc3cccnc3)[nH]n2)cc1,Potency,[1],inactive
same,Potency,[2],inactive
COc1ccc(-n2c(=O)[nH]c3cc(C(=O)NCc4ccc(Cl)cc4)sc3c2=O)nc1OC,Potency,[2],inactive
CC(CC(C)O[C@@H]1O[C@H](CO)[C@@H](O)[C@H](O)[C@H]1O)OC(=O)/C=C/c1ccc(O)cc1 (some centres undefined),Potency,[1],inactive
same,Potency,[2],inactive
CN(C)CC(c1ccc(O)cc1)C1(O)CCCCC1 (centres undefined),Potency,[1],inactive
same,Potency,[2],inactive
CCN=C1N[C@@H]2[C@@H](O)[C@H](O)[C@@H](CO)O[C@@H]2S1,Potency,[2],inactive
Cc1occc(=O)c1O[C@@H]1O[C@H](CO[C@@H]2OC[C@](O)(CO)[C@H]2O)[C@@H](O)[C@H](O)[C@H]1O,Potency,[1],inactive
same,Potency,[2],inactive
CC(C)c1ccc2c(c1)C(O)CC1C(C)(C(=O)O)CCCC21C (centres undefined),Potency,[2],inactive
Cc1ccccc1NC(=O)Nc1ccc(CN2C(=O)N([C@@H](CC(C)C)C(=O)N[C@@H](CC(=O)O)c3ccccc3)C(=O)C2(C)C)cc1,Potency,[1],inactive
same,Potency,[2],inactive
same,Potency,Furin (Homo sapiens),inactive
CC(=O)OC1C(O)C(C)(O)C(/C=C/C(=O)O)C2(C)CCCC(C)(C)C12 (centres undefined),Potency,[2],inactive
O=C(O)c1ccnc2cc(C(OCC3CCC(F)(F)CC3)c3ccccc3Cl)[nH]c12 (centres undefined),Potency,[2],inactive
CCc1nnc(NS(=O)(=O)c2ccc(NC(=S)NC(=O)/C=C/c3ccc(F)cc3)cc2)s1,Potency,[1],inactive
same,Potency,[2],inactive
same,Potency,Furin (Homo sapiens),inactive
C[C@@]1(C(=O)O)CCC[C@@]2(C)C3=CC[C@H]4C[C@@]3(CC[C@H]12)CC4(O)CO (some centres undefined),Potency,[1],inactive
same,Potency,[2],inactive
C[C@@H]1C[C@@H](O)[C@@]23CO[C@]2(CO)C[C@@H](O)CC3[C@@]12CC(c1ccoc1)OC2=O (some centres undefined),Potency,[1],inactive
same,Potency,[2],inactive
COc1cccc(OC)c1-c1cc(C(=O)N[C@@H](CC(C)C)C(=O)O)nn1-c1ccnc2cc(Cl)ccc12,Potency,[1],inactive
same,Potency,[2],inactive
same,Potency,Furin (Homo sapiens),inactive
CC(C)=CC1C[C@](C)(O)[C@@H]2[C@H]3CCC4[C@@]5(C)CC[C@H](O[C@@H]6OC[C@H](O)[C@H](O[C@@H]7O[C@H](CO[C@@H]8O[C@H](CO)[C@@H](O)[C@H](O)[C@H]8O)[C@@H](O)[C@H](O)[C@H]7O)[C@H]6O[C@@H]6O[C@@H](C)[C@H](O)[C@@H](O)[C@H]6O)C(C)(C)[C@@H]5CC[C@@]4(C)[C@@]34CO[C@@]2(C4)O1 (some centres undefined),outcome,[1],inactive [at 9.29 µM]
same,"activity change, negative = cytotoxicity",[2],9.35% [at 9.29 µM]
C[C@@H]1O[C@@H](O[C@H]2[C@@H]3C=CO[C@@H](O[C@@H]4O[C@H](CO)[C@@H](O)[C@H](O)[C@H]4O)[C@@H]3[C@@]3(CO)O[C@@H]23)[C@H](OC(=O)/C=C/c2ccc(O)cc2)[C@H](O)[C@H]1O,Potency,[2],inactive
O=C(Nc1ccccc1)Nc1ccc(-c2ccc(C(=O)C3CCCC3C(=O)O)cc2)cc1 (centres undefined),Potency,[1],inactive
same,Potency,[2],inactive
same,Potency,Furin (Homo sapiens),55.5 µM (active)
C/C=C(/C)C(=O)O[C@H]1C[C@]2(C)O[C@@H]2[C@@H](OC(C)=O)[C@@]2(C)CC[C@@](O)(C(C)C)[C@H]12,Potency,[2],inactive
COc1cccc(OC)c1-c1nc(C(=O)N[C@@H](CC(C)C)C(=O)O)cn1-c1ccnc2cc(Cl)ccc12,Potency,[1],inactive
same,Potency,[2],inactive
COc1cc(/C=C/C(=O)O[C@H]2[C@@H]3C=CO[C@@H](O[C@@H]4O[C@H](CO)[C@@H](O)[C@H](O)[C@H]4O)[C@@H]3[C@@]3(CO)O[C@@H]23)ccc1O,Potency,[1],inactive
same,Potency,[2],inactive
CCCCNc1nc(N)c2[nH]c(=O)n(Cc3ccc(OCCN(C)C)nc3)c2n1,Potency,[1],inactive
same,Potency,[2],inactive
CN1CCN(c2nc(-c3ccc(C(=O)NC4(C(=O)NCC#N)CCCCC4)cc3)cs2)CC1,Potency,[2],inactive
COc1cc(O)cc(O[C@@H]2O[C@H](CO)[C@@H](O[C@@H]3OC[C@](O)(CO)[C@H]3O)[C@H](O)[C@H]2O)c1OC,Potency,[1],inactive
same,Potency,[2],inactive
